Screens deposited in PubChem by National Center for Advancing Translational Sciences (NCATS).
Only some compounds are listed: those with a hit (about 2.6% of all), similar ones and a draw of the others.
AmpC nodet inh – AmpC beta-lactamase inhibition, detergent-free assay; AID 585; Potency, µM (highest dose often 28.7 µM), inactives show at the highest dose activity change, negative = inhibition; 71,000 compounds, 1.8% hits; AmpC nitrocefin hydrolysis, absorbance 480 nm, no detergent; P00811; note: % of control where 0% means no effect
Target sequence (P00811 whole entry, looked up): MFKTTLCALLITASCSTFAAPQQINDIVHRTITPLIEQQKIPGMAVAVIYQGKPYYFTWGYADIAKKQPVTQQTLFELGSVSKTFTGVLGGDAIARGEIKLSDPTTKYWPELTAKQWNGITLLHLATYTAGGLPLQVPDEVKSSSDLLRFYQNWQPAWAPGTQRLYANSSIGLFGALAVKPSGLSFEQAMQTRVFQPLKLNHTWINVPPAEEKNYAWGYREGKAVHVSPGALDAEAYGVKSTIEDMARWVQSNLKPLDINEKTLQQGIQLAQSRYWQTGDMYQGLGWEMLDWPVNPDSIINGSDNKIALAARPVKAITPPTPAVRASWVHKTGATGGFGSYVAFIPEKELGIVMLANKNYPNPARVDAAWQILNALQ
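AmpC in 20 mM phosphate buffer pH 7.0 was preincubated 15 min at room temperature with compounds. Nitrocefin (800 uM stock) was then added and hydrolysis followed at 480 nm every 20 s for 4 min.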
Prx2 Sm inh – inhibitors of Schistosoma mansoni peroxiredoxin 2 | S. mansoni Prx2 activity coupled to TGR/GSH (TGR is thioredoxin glutathione reductase), NADPH fluorescence loss, qHTS | Potency, µM | 65,000 compounds, 0.07% hits | AID 448
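Enzyme mix: 100 uM NADPH, 25 nM TGR, 700 uM GSH, 50 nM Prx2 in 100 mM phosphate pH 7.4, 10 mM EDTA, 0.01% Tween-20. 15 min RT with compound; NADPH/GSH added, H2O2 starts reaction; NADPH fluorescence read 8 min.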
AmpC inh det – inhibitors of E. coli AmpC beta-lactamase with detergent; purified AmpC, nitrocefin hydrolysis with detergent; Potency, µM (highest dose often 28.7 µM), without a hit: at the top dose activity change, negative = inhibition; 71,000 compounds, 0.09% hits; AID 584; active = well fitted curve in the direction sought with a large enough effect; inconclusive = small, poorly fitted or top-dose-only effect; note: % is set by controls: 0 for no effect and ±100 for the full control effect
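E. coli AmpC (5.3 nM) in 20 mM phosphate pH 7.0 with 0.01% Triton X-100, preincubated 15 min RT with compound; nitrocefin (2 uL of 800 uM stock) hydrolysis followed by 480 nm absorbance every 20 s over 4 min.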
LT uptake inh – anthrax lethal toxin internalization inhibition. Cells, anthrax lethal toxin internalization, FRET ratio (460/530). Potency, µM (doses to about 40 µM), for the others: at the top dose activity change, negative = inhibition, usual class: inhibitors. 70,000 compounds, 0.67% hits. AID 912; note: % is set by controls: 0 for no effect and ±100 for the full control effect; nearly all actives have a fitted effect of over 50% in size
Numbers without * were called inactive; ! = a repeat was not active; [ ] = another dose, or the depositor's remark. Unless noted, calls come from the whole dose curve. Potency is the fitted concentration of half-maximal effect.

For CNc1ncnc2ccc(-c3ccccc3C)cc12 the results were AmpC nodet inh 26%, Prx2 Sm inh >57, AmpC inh det 9% and LT uptake inh 17%.
`CCN(CC)S(=O)(=O)c1ccc(C(=O)OCCN2C(=O)CCC2=O)cc1` gave AmpC nodet inh 4µM*[single pt active], Prx2 Sm inh >57, AmpC inh det 11% and LT uptake inh 3%.
Screening Nc1ncnc2nc[nH]c12.Nc1ncnc2nc[nH]c12.[Cl][Pt]([Cl])([Cl])[Cl] returned AmpC nodet inh -12%[5.75 µM], Prx2 Sm inh >57, AmpC inh det -3%[5.75 µM] and LT uptake inh -13%[8 µM].
`O=C(CCCn1c(=O)[nH]c2ccccc2c1=O)NC1CCCCCC1` gave AmpC nodet inh 13%, Prx2 Sm inh >57, AmpC inh det 3% and LT uptake inh -4%.
Screening O=C(CC1Sc2ncnn2C1=O)Nc1ccc(Br)cc1 (stereo not given) returned AmpC nodet inh 5µM*, Prx2 Sm inh >57, AmpC inh det 11% and LT uptake inh inconclusive.
`CN1C[C@@H](CNC(=O)OCc2ccccc2)C[C@H]2c3cccc4c3c(cn4C)C[C@@H]21` gave AmpC nodet inh 73%, Prx2 Sm inh >57, AmpC inh det -1% and LT uptake inh inconclusive.
For O=C1O/C(=C\Br)CC[C@@H]1c1cccc2ccccc12 the results were AmpC nodet inh 3%, Prx2 Sm inh >26, AmpC inh det 0% and LT uptake inh -1%.
`COc1ccc(CNC(=O)C(c2cccs2)N(C(=O)c2csnn2)C2CC2)cc1` (stereo not given) gave AmpC nodet inh 18%, Prx2 Sm inh >57, AmpC inh det -4% and LT uptake inh 7.9µM*.
Cc1nc(C)c(-c2csc(NCc3ccco3)n2)s1 was read as AmpC nodet inh 8%, Prx2 Sm inh >57, AmpC inh det 1% and LT uptake inh -2%.
`Fc1ccc(C2CC(c3ccco3)n3ncnc3N2)cc1` (stereo not given) gave AmpC nodet inh 4µM*[single pt active], Prx2 Sm inh >57, AmpC inh det 11% and LT uptake inh -11%.
For O=C(NCC1CCCO1)C1CCN(S(=O)(=O)N2CCCC2)CC1 (stereo not given) the results were AmpC nodet inh -3%, Prx2 Sm inh >57, AmpC inh det 2% and LT uptake inh 8%.
Screening CCOC(=O)Cn1c(=O)oc2cc(S(=O)(=O)NCc3ccccn3)ccc21 returned AmpC nodet inh 17%, Prx2 Sm inh >57, AmpC inh det 12% and LT uptake inh 9%.
Screening O=C(NCc1ccc2c(c1)OCO2)c1ccc(CS(=O)(=O)c2ccc(Br)cc2)o1 returned AmpC nodet inh 4µM*[single pt active], Prx2 Sm inh >57, AmpC inh det 16% and LT uptake inh inconclusive.
For Cc1ccc(S(=O)(=O)Cc2ccc(C(=O)N3CCN(Cc4ccccc4)CC3)o2)cc1 the results were AmpC nodet inh 100%, Prx2 Sm inh >57, AmpC inh det 13% and LT uptake inh -19%.
Screening CC1=CCC2CC1C2(C)C (stereo not given) returned AmpC nodet inh -5%, AmpC inh det 12% and LT uptake inh 5%.
`COc1ccccc1CN1CC[C@@]2(CCCN(C(C)=O)C2)C1` gave AmpC nodet inh 11%, Prx2 Sm inh >57, AmpC inh det 0% and LT uptake inh 4%.
Screening O=C(O)c1ccccc1-c1c2cc(Br)c(=O)cc-2oc2[c]([Hg])c(O)c(Br)cc12 returned AmpC nodet inh -17%[12.8 µM], Prx2 Sm inh 0.037*, AmpC inh det -3%[12.8 µM] and LT uptake inh inconclusive.
For COc1ccc(Nc2ncnc3c2cnn3-c2ccccc2)cc1OC the results were AmpC nodet inh 25%, Prx2 Sm inh >57, AmpC inh det 6% and LT uptake inh inconclusive.
Screening Cc1ccc(S(=O)(=O)Nc2cccc(-c3cn4ccsc4n3)c2)cc1 returned AmpC nodet inh 6.3µM*, Prx2 Sm inh >57, AmpC inh det -1% and LT uptake inh inconclusive.
Screening O=c1cc(-c2ccc(Cl)cc2)[nH][nH]1 returned AmpC nodet inh -5%, Prx2 Sm inh >57, AmpC inh det -1% and LT uptake inh 12%.
For O=C(Nc1ccc2c(c1)OCO2)c1cc2ncc(Br)cn2n1 the results were AmpC nodet inh 16µM*[single pt active], Prx2 Sm inh >57, AmpC inh det 25% and LT uptake inh 3%.
Screening CC1CCC(C(=O)O)([C@H](Br)C(=O)O)CC1 (stereo not given in full) returned AmpC nodet inh -3%[5.75 µM], Prx2 Sm inh >57, AmpC inh det 1%[5.75 µM] and LT uptake inh 4%[8 µM].
Screening O=C(CC(=O)c1cc(Cl)ccc1O)c1ccccc1 returned AmpC nodet inh -2%, AmpC inh det 8% and LT uptake inh 7.9µM*.
Screening CC(=O)Nc1nc(-c2cccs2)cs1 returned AmpC nodet inh -4%, Prx2 Sm inh >57, AmpC inh det -5% and LT uptake inh 4%.
Screening O=C(Nc1ccc(S(=O)(=O)N2CCc3ccccc32)cc1)c1ccc2c(c1)OCO2 returned AmpC nodet inh 13µM*, Prx2 Sm inh >57, AmpC inh det 2% and LT uptake inh inconclusive.
Screening COc1cc2c(=O)n(CC3CCCO3)c(=O)n(CC(=O)Nc3ccc(F)cc3F)c2cc1OC (stereo not given) returned AmpC nodet inh 4µM*[single pt active], Prx2 Sm inh >57, AmpC inh det 16% and LT uptake inh 10%.
For Cc1ccc(Cn2c(SCC(=O)Nc3cc(C)on3)nc3ccccc3c2=O)cc1 the results were AmpC nodet inh 13µM*[single pt active], Prx2 Sm inh >57, AmpC inh det -1% and LT uptake inh 11%.
For C[C@@H](C1=C(CCN(C)C)Cc2ccccc21)c1ccccn1 the results were AmpC nodet inh 19%, Prx2 Sm inh >57, AmpC inh det -5% and LT uptake inh -12%.
`O=C(c1ccc(NC2=NC3CS(=O)(=O)CC3S2)cc1)N1CCN(C(=O)c2ccco2)CC1` (stereo not given) gave AmpC nodet inh 4µM*[single pt active], Prx2 Sm inh >57, AmpC inh det 12% and LT uptake inh -5%.
CCN1CCN(C(=O)CSCc2nc(-c3ccc(OC)c(OC)c3)oc2C)CC1 was read as AmpC nodet inh 4µM*[single pt active], Prx2 Sm inh >57, AmpC inh det 11% and LT uptake inh inconclusive.
Screening O=C(c1csnn1)N1CCC2(CC1)CCN(C(c1ccccc1)c1ccccc1)CC2 returned AmpC nodet inh 110%, Prx2 Sm inh >57, AmpC inh det 2% and LT uptake inh inconclusive.
CCOC(=O)C1CCCN(C(=O)Cn2nc(Cc3cccnc3)c3ccccc3c2=O)C1 (stereo not given) was read as AmpC nodet inh 3.2µM*[single pt active], Prx2 Sm inh >57, AmpC inh det 12% and LT uptake inh 2%.
CC(=O)CC(=O)Nc1ccccc1 was read as AmpC nodet inh 12%, AmpC inh det 12% and LT uptake inh 0%.
`COc1ccccc1S(=O)(=O)Cc1ccc(C(=O)NCc2cccnc2)o1` gave AmpC nodet inh 4µM*[single pt active], Prx2 Sm inh >57, AmpC inh det 15% and LT uptake inh -21%.
CC(=O)N[C@@H](CC(=O)O)C(=O)N[C@@H](CCC(=O)O)C(=O)O was read as AmpC nodet inh 4%, Prx2 Sm inh >57, AmpC inh det -2% and LT uptake inh 5%.
Screening Cc1ccc2c(c1)NC(=O)C(CC(=O)NCCCN1CCCCC1)O2 (stereo not given) returned AmpC nodet inh 2%, Prx2 Sm inh >57, AmpC inh det 8% and LT uptake inh -4%.
